This is a sample that favours compounds with a hit; in the whole collection about 7.1% have one here.
MCF10A rereplic: induces DNA re-replication in MCF 10a normal breast cells. MCF 10A DNA re-replication, Hoechst nuclear intensity, 48 h. Potency, µM (top dose mostly 46.1 µM), inactives show at the top dose activity, positive = re-replication, hits mostly activators. 2.9% of 350,000 active; further: % of control where 0% means no effect; nearly all actives have a fitted effect of over 50% in size
ELG1 repair inh: inhibitors of ELG1-dependent DNA repair in HEK293T cells | AID 504467 | HEK293T ELG1-luciferase reporter, luminescence, 16 h; DNA damage induced by 5-fluorouridine | 2.3% of 330,000 active | Potency, µM (doses to about 46.1 µM), for the others: at the top dose activity change, negative = inhibition, most hits filed as inhibitors; further: on the % scale 0 is the no-effect control and ±100 the full control effect; nearly all actives have a fitted effect of over 55% in size
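Step one: seed 2,000 cells per well. Step two: pin-transfer compound or DMSO alongside 5-fluorouridine. Step three: incubate 16 hr, 37 °C, 5% CO2. Step four: add ONE-Glo, wait 30 min, read luminescence.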
p53 reactivator: mutant p53 re-activation in reporter cells; H1299 p53-A138V BP100-luciferase reporter, luminescence, 24 h; 0.063% of 320,000 active; Potency, µM (series often up to 92.2 µM), without a hit: at the top dose activity change, positive = activation, most hits filed as activators; further: % of control where 0% means no effect; nearly all actives have a fitted effect of over 45% in size
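H1299 (p53-null), stable ts p53-A138V + BP100-Luc; 1000 cells/well, Opti-MEM/10% FBS; cpd 4 pt, 1:5; 24 h, 37 deg C, 5% CO2; detection reagent 10 min RT; luminescence.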
ELG1 genotoxic: genotoxicity induction in ELG1-luciferase HEK293T cells. HEK293T ELG1-luciferase reporter, luminescence, 16 h. Potency, µM (highest dose often 46 µM), for the others: at the top dose activity change, positive = activation, most hits filed as activators. 1.3% of 330,000 active. AID 504466; further: % of control where 0% means no effect; nearly all actives have a fitted effect of over 60% in size
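DMSO vehicle served as control against compound-treated ELG1-luciferase HEK293T cells; exposure lasted 16 hr at 37 °C and 5% CO2, followed by ONE-Glo luminescence detection after 30 min.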
A-T KAP1 phos: candidate therapy for ataxia-telangiectasia. F2112 A-T fibroblasts, KAP-1 phosphorylation AlphaLISA; neocarzinostatin DNA damage 30 min before lysis. Potency, µM (top dose mostly 57.5 µM), without a hit: at the top dose activation, usual class: activators. 0.19% of 320,000 active; further: % of control where 0% means no effect; nearly all actives have a fitted effect of over 45% in size
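ATM-like activity read as KAP-1 phosphorylation via AlphaLISA donor/acceptor antibody pairs after lysis and 6 hr at 25C. Cells were ATM-null patient fibroblasts (F2112, hTERT), dosed 60 min, then exposed to the DSB inducer NCS for 30 min.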
SW480 rerep: induces DNA re-replication in SW480 colon adenocarcinoma cells; SW480 DNA re-replication, Hoechst DNA content imaging, 48 h; Potency, µM (top dose mostly 46.1 µM), without a hit: at the top dose re-replication activation, actives largely listed as activators; 1.8% of 340,000 active; AID 624297; further: % of control where 0% means no effect; nearly all actives have a fitted effect of over 55% in size
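Image-based read-out: total Hoechst fluorescence of nuclei (405 nm excitation, 500-530 nm emission), with hits raising the fraction of high-intensity nuclei. SW480 colon cells incubated 48 hr with compounds at 37 C.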
The depositor's hits bear a star; ? = inconclusive; . = not tested or not shown; [ ] = dose if it differs, or a comment. The call rests on the fitted dose curve; in most records, active means well fitted curve in the direction sought with a large enough effect; inconclusive means small, poorly fitted or top-dose-only effect, or another doubt; inactive means no such curve, though single readings can be large; an effect the other way counts as inactive or inconclusive. Potency means the concentration at half of the fitted maximal effect.

SMILES | MCF10A rereplic | ELG1 repair inh | p53 reactivator | ELG1 genotoxic | A-T KAP1 phos | SW480 rerep
O=C(Nc1nc2cc3c(cc2s1)OCCO3)c1ccc([N+](=O)[O-])o1 | 5.2µM* | ? | ? | 9.2µM* | 13% | 1.5µM*
O=C(/C=C/c1ccccc1)NCCO | 0% | . | . | . | . | -2%
Nn1c(-c2ccccc2)nc2cc(Cl)ccc2c1=O | 10% | -9% | . | 2% | 1% | -8%
O=C(c1ccc2c3n(nc2c1)-c1ccc(Cl)cc1CO3)N1CCCCC1 | -24% | ? | ? | ? | -3% | -7%
CN(C)c1ccc(-c2nc3cnccn3c2Nc2ccc3c(c2)OCCO3)cc1 | 18µM* | ? | 6% | 18% | -8% | -18%
CCOC(=O)C(=NC(C)C)NNc1cc(Cl)ccc1Cl | 16µM* | 3% | -10% | 1% | ? | -9%
CCCCn1c(SCc2c(C)noc2C)nc2cc(S(N)(=O)=O)ccc21 | ? | ? | -7% | 18µM* | 1% | -6%
COc1ccc(/C=N/Nc2ncccc2[N+](=O)[O-])c(OC)c1 | 21% | ? | ? | 2.6µM* | -5% | -13%
O=C(O)c1ccc2c(c1)C(=O)N([C@H](Cc1ccc(O)c(O)c1)C(=O)O)C2=O | . | . | . | . | -13% | .
Cc1ccc(-c2nnc(-c3ccc4c(c3)OCO4)o2)cc1 | -2% | ? | 3% | 6.5µM* | -3% | 1%
Nc1nn(-c2cccc(F)n2)cc1-c1ccccc1 | -27% | ? | ? | 2.9µM* | 1% | -7%
CC(C)(C)N=C1NN=C(c2ccc(Cl)cc2)CS1 | -3% | ? | ? | ? | -7% | -2%
CC(C)N(C1=N/C(=C\c2ccco2)C(=O)N1c1ccccc1)C(C)C | 7.3µM* | -5% | 2% | -5% | 4% | ?
COc1ccc(S(=O)(=O)Nc2cccc3c2O[C@H](CN(C)C(=O)Nc2c(C)noc2C)[C@@H](C)CN([C@H](C)CO)C3=O)cc1 | 2% | 8% | -3% | 5% | 9% | -5%
Cc1ccc(C(CC(=O)O)NC(=O)CN2C(=O)c3ccccc3C2=O)cc1 (configuration not stated) | -5% | -2% | 3% | 0% | 8% | -11%
CCOc1cc2nc(-c3ccc(OC)c(OC)c3)nc(N3CCOCC3)c2cc1OC | ? | ? | -14% | -10% | 2% | 23µM*
O=C(O)/C=C/c1cn(-c2ccccc2)nc1-c1ccc2c(c1)OCCO2 | 0% | ? | -2% | 4% | 1% | 0%
COc1ccc(NS(=O)(=O)c2cc(NC(=O)c3ccc(=O)[nH]n3)ccc2C)cc1 | ? | ? | -3% | 1% | 11% | 18µM*
Clc1nc(NCc2ccco2)nc(N2CCCCC2)n1 | ? | -10% | 6% | -8% | 2% | 4.6µM*
CCCCn1c(-c2cccnc2)nc2cc3[nH]c(=O)c(C(C)C)nc3cc21 | 21% | -3% | . | 8% | 7% | -4%
CCOC(=O)c1cn2nc(N3CCCCC3)ccc2n1 | 0% | ? | -6% | 0.58µM* | 5% | -146%
CCC(=O)Oc1ccc(C(CC)C(CC)c2ccc(OC(=O)CC)cc2)cc1 (configuration not stated) | 48% | -14% | 5% | -1% | 25% | -29%
CN(C)S(=O)(=O)c1ccc2c(c1)C(=O)c1cc(S(=O)(=O)N(C)C)ccc1CC2 | 21% | ? | 0% | 2% | 8% | -2%
Fc1cccc(Cl)c1CN1CCN(c2nc3ccccc3s2)CC1 | 16µM* | ? | ? | 15µM* | 7% | 11%
O=C(CN1CCOCC1)Nc1ccc(Cl)cn1 | -7% | 5% | . | -1% | -1% | -7%
